Shown are actives, neighbours in structure and some others; about 3.6% of the full set was active somewhere.
Anthrax LF prot – inhibitors of Bacillus anthracis lethal factor protease; P15917; multiplex microsphere protease cleavage assay, LF; inhibition, % at 10 µM; 0.12% of 360,000 active
MazF activator – increases E. coli MazEF RNase cleavage of RNA; P0AE70; FAM/BHQ RNA-DNA oligo cleavage fluorescence, 5 h; activation, % at 20 µM; 0.32% of 350,000 active; in the data active = activation above about 50%
BoNT F protease – inhibitors of Botulinum neurotoxin F light chain protease; Multiplex microsphere protease cleavage assay, flow cytometry; inhibition, % at 10 µM; 0.22% of 360,000 active; AID 588497; in the data active = inhibition above about 35%, passing the limit was not always enough; inconclusive = no clear call, values can overlap the other calls
BoNT A protease – inhibitors of Botulinum neurotoxin A light chain protease | multiplex microsphere protease substrate cleavage, flow cytometry | inhibition, % at 10 µM | 0.17% of 360,000 active
Bead autofluor – compound fluorescence in toxin protease inhibitor counterscreen; fluorescence intensity (no concentration beside the values); 3.1% of 360,000 active; compound autofluorescence counterscreen, microsphere flow cytometry; hits give high values; in the data active = fluorescence intensity above about 16000; inconclusive = no clear call, values can overlap the other calls
Each line names hits and unclear results; the compound was inactive in the other large screens. Cut-off read from the data, not from the text of the source, unless noted: active = inhibition above about 30%; inconclusive = no clear call, values can overlap the other calls; inactive = below that.

COC(=O)c1ccccc1NC(=O)NCc1ccncc1	MazF activator 114
O=S(=O)(c1cccc2nsnc12)N1CCc2ccccc2C1	BoNT A protease inconclusive, Bead autofluor 21361
CCn1cnc2cc(NC(=O)c3ccc(C)cc3)ccc21	none
C/C(=N\OC(=O)c1ccc(Cl)cc1)c1nccs1	Bead autofluor 24861
COc1cc(C(=O)NCCC(=O)NCCCN2CCCCC2C)cc(OC)c1OC (stereo not given)	Bead autofluor 24313
Cc1cccc(NC(=S)N=Nc2c(O)n(CN3CCOCC3)c3ccccc23)c1C	none
Cc1cc(NS(=O)(=O)c2ccc(NC(=O)Nc3cccc(Cl)c3)cc2)no1	none
CC1(C)NC(=O)N(CCOCCSc2ccccc2)C1=O	Bead autofluor 24307
Cc1ccc(CNC(=O)CN(C)S(=O)(=O)c2cccs2)cc1	none
COc1ccc(-n2c(SC)nc(O)c(Cc3ccccc3)c2=O)cc1	BoNT A protease inconclusive, Bead autofluor 22787
CCCCn1c(N)c(N(CC(C)C)C(=O)CSc2nnc(C)n2-c2ccc(OC)cc2)c(=O)[nH]c1=O	none (no result: Anthrax LF prot, BoNT F protease, BoNT A protease, Bead autofluor)
COC(=O)c1c(NS(=O)(=O)c2cccs2)sc2c1CCCC2	Bead autofluor 25083
O=C1NC[C@H](Cc2ccccc2)N(CC2CCN(CCCCc3ccccc3)CC2)C1=O	none
Cc1cc(C(=O)N/N=C/c2ccc(-c3cccc(Cl)c3Cl)o2)n[nH]1	MazF activator 50.8
C=CCn1c(SCC(=O)c2ccc(Br)cc2)nnc1C(CC(C)C)NC(=O)c1cccs1 (stereo not given)	BoNT A protease inconclusive, Bead autofluor 22563
COc1ccc(-n2ccnc2SCC(=O)NC2CCCC2)cc1	none
CC(C)CC(NC(=O)c1cccs1)c1nnc(SCc2ccc(Cl)c(Cl)c2)n1C (stereo not given)	none
N#CC(C#N)=C1C=C2C=C(N3CCCCCC3)CCC2CC1 (stereo not given)	Anthrax LF prot 84, BoNT F protease 177, BoNT A protease 48, Bead autofluor 97979
Cc1cc(/C=C2/SC(=S)N(c3ccc([N+](=O)[O-])cc3)C2=O)c(C)n1-c1cccnc1	BoNT A protease 33
CCn1cnc2cc(NC(=O)COc3ccc(C)cc3)ccc21	none
CC(C)CCNC(=O)CN(C(=O)Cn1nnc(-c2ccccc2F)n1)c1cccc2c1CCCC2	Bead autofluor 20259
O=C(NCc1ccccc1)C1CC(=O)N(C2CCCCC2)C1 (stereo not given)	none
Cc1cc(Cl)c(S(=O)(=O)N2CCCC2)cc1OCC(=O)NC1CCCCC1	BoNT A protease inconclusive, Bead autofluor 20066
COc1ccc(NC(=O)Cc2ccc(Cl)cc2)cc1NC(=O)c1ccco1	BoNT A protease inconclusive, Bead autofluor 21196
C[C@H]1COC(=O)[C@@H](NC(=O)OCC2c3ccccc3-c3ccccc32)C/C=C\C[C@H](CC(=O)NCCO)C(=O)N1	none
Oc1cc2c(cc1O)[C@H]1c3ccc(O)c(O)c3OC[C@@]1(O)C2	MazF activator 231
COc1ccc(-c2cc(C(=O)Nc3c(C)nn(Cc4ccccc4Cl)c3C)no2)cc1OC	BoNT A protease inconclusive, Bead autofluor 22371
CCc1cc(=O)oc2cc(OCC(=O)OC)c(Cl)cc12	BoNT A protease inconclusive, Bead autofluor 22235
CC(=O)N1CCOc2ccc(S(=O)(=O)N3CCC(C(=O)NCc4ccc(C)cc4)CC3)cc21	none
Cn1nc(CC(=O)NC2CCCCCC2)c2ccccc2c1=O	none
CC(C)(C)OC(=O)N1CCC(C(=O)Nc2cccc(C(=O)NCCCc3ccccc3)c2)CC1	none
CC[n+]1c(/C=C2\Sc3ccccc3N2C)ccc2cccc(C)c21	MazF activator 106, BoNT A protease 62
COc1ccc(CCNC(=O)Cn2nnc(-c3cccc(OC)c3OC)n2)cc1OC	Bead autofluor 22884
C[C@H](NC(=O)c1[nH]cnc1C(=O)Nc1ccc(Cl)cc1)c1ccccc1	none
Cc1cc2c(SCC(=O)NCC3CCCO3)ncnc2s1 (stereo not given)	none
CN(CCCNC(=O)Cn1c(=O)c2cccn2c2ccccc21)Cc1ccccc1	none
Cc1c(Cc2ccccc2)c(=O)oc2cc(O)cc(O)c12	none
COc1ccc(N2CCN(Cc3nc(N)nc(Nc4ccc(C)c(Cl)c4)n3)CC2)cc1	Bead autofluor 21102
Cc1ccc(-c2nc3cc(C)c(Br)c(C)n3c2Cc2ccsc2)cc1	none (no result: MazF activator)
O=C(NCCCn1ccnc1)c1ccc(-c2cccc(C(F)(F)F)c2)o1	none
COc1ccc(N/C(N)=N/c2nc(CSc3ccc(C)cc3)cc(=O)[nH]2)cc1	none
Cc1cc(/C=C2/SC(=S)N(c3cccc(Cl)c3)C2=O)c(C)n1-c1cccnc1	Anthrax LF prot 51, BoNT F protease 74, BoNT A protease 60
COC(=O)CSc1nnc2n1C(C)(C)Cc1ccccc1-2	Bead autofluor 16446

From PubChem BioAssay
